Among the data in PubChem BioAssay (NCATS) are Potency, Z-AUC and z-score values, retold here.

Inconclusive results are not listed. The source made the active and inactive calls. Unless noted, calls come from the whole dose curve; as a rule, active = well fitted curve in the direction sought with a large enough effect; inconclusive = small, poorly fitted or top-dose-only effect, or another doubt; inactive = no such curve, though single readings can be large; an effect the other way counts as inactive or inconclusive. Positions of bridges follow the written chain, without caps; N, C: chain ends. Non-standard residues stand in square brackets, D forms with d. Residues, ends and D or L forms follow the SMILES beside them. ξ: configuration not given here. *: point of attachment. Octanoyl(6-Me) = CCC(C)CCCCC(=O)*; ξThr(3R) = C[C@@H](O)C(N)C(=O)O; dDab = NCC[C@@H](N)C(=O)O; Dab = NCC[C@H](N)C(=O)O

Assay [1] in a line: Quantitative High-Throughput drug screen in 47 multiple myeloma cell lines against the NCATS MIPE library collection: KMS28BM_JCRB cell viability assay (AID 1919874). Note: nearly all actives have a fitted effect of over 35% in size. A digest of the protocol:
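Cells were exposed to library compounds for 48 hours, after which ATP was measured by CellTiter-Glo. Signal was taken as median relative luminescence units.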

Assay [2] in a line: qHTS drug screen for cell cycle checkpoint inhibitors in PARPi-resistant BRCA-mutant ovarian cancer cell lines. (AID 1963452; calls by dose curve). Conditions: PEO1/OlaR viability, CellTiter-Glo luminescence, 96 h, stronger effect = lower value. In outline:
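PEO1, PEO4 and PEO1/OlaR ovarian cancer cells, 600 per well, exposed 96 h at 37C to a dilution series. Viability read by CellTiter-Glo luminescence, normalized to DMSO and empty wells; activity summarized as Z-AUC.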
For orientation: In qHTS, concentration-response curves come from the screen itself.

The nature of assay [3]: qHTS for identification of novel therapeutic agents for treatment of microphthalmiaassociated transcription factor (MiT) renal cell carcinoma (RCC) (AID 1963991). Conditions: CellTiter-Glo, 48 h, stronger effect = lower value. A digest of the protocol:
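Viability of three TFE3-fusion renal carcinoma lines measured by CellTiter-Glo after 48 h treatment with each of 1912 compounds at 11 concentrations. Responses scaled between DMSO (100%) and empty wells (0%) before curve fitting.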

Assay [4] deals with 3D7. Description: qHTS profiling for inhibitors of Plasmodium falciparum proliferation (AID 504749).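 Note: 0% = DMSO vehicle and full inhibition = artemisinin control; nearly all actives have a fitted effect of over 60% in size.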 Conditions: P. falciparum in erythrocytes, SYBR Green DNA, 72 h; series mostly up to 28.7 µM. A digest of the protocol:
(§1)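 Each compound contacts P. falciparum-infected red blood cells for 72 h at 37 C; lysis buffer (Tris, EDTA, saponin, Triton X, SYBR Green I) is added and fluorescence measured next morning; values normalized to controls.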

The subject of assay [5] is 7G8. The assay is described as above. The settings on record: P. falciparum in erythrocytes, SYBR Green DNA, 72 h; series mostly up to 28.7 µM. A digest of the protocol:
as §1

The test system of assay [6] is AA1029. The assay is described as above. Conditions: P. falciparum in erythrocytes, SYBR Green DNA, 72 h; series mostly up to 28.7 µM. In outline: as §1
Assay [7] concerns AS120. The description is as above. The settings on record: P. falciparum in erythrocytes, SYBR Green DNA, 72 h; series mostly up to 28.7 µM. In outline: as §1
Assay [8] relates to ATS189. Described as above. The settings on record: P. falciparum in erythrocytes, SYBR Green DNA, 72 h; series mostly up to 28.7 µM. A digest of the protocol: as §1
The mark [9] stands for this setting: measured here: PEO1 parental Z-AUC.
The mark [10] stands for this setting: TFE3-RCC UOK109 viability, measured here: UOK109 Z-AUC.
Setting [11] is: TFE3-RCC viability, measured here: UOK124 Z-AUC.
[12] abbreviates: TFE3-RCC viability, measured here: UOK145 Z-AUC.

Turning to `C[C@H](CCC(=O)O)[C@H]1CCC2C3C[C@H](O)[C@@H]4C[C@H](O)CC[C@]4(C)C3CC[C@@]21C` (stereo partly specified), the Potency result in assay [1] is “inactive”. Besides, the Z-AUC in assay [2] was 0.00585 (inactive); in assay [2] (setting [9]), 0.454; in assay [2] (measured here: PEO4 Z-AUC), 0.29. Also, the z-score in assay [3] (setting [10]) turned out to be 0.156; in assay [3] (setting [11]), 0.446; in assay [3] (setting [12]), 0.00817.
For the compound `C[C@H]1COc2c(N3CCN(C)CC3)c(F)cc3c(=O)c(C(=O)O)cn1c23`, the Potency result in assay [1] was “inactive”. In addition, the Z-AUC in assay [2] is -0.648 (inactive); in assay [2] (setting [9]), -0.279; in assay [2] (measured here: PEO4 Z-AUC), -0.579. The z-score came out at 1.28 in assay [3] (setting [10]), 0.967 in assay [3] (setting [11]) and 1.39 in assay [3] (setting [12]).
Consider `CCCNS(=O)(=O)Nc1ncnc(OCCOc2ncc(Br)cn2)c1-c1ccc(Br)cc1`, for which the Potency entry in assay [1] is “inactive”. The Z-AUC in assay [2] was 0.736 (inactive); in assay [2] (setting [9]), 0.726; in assay [2] (measured here: PEO4 Z-AUC), 1.05. Also, the z-score in assay [3] (setting [10]) was 1.06; in assay [3] (setting [11]) it was 1.04; in assay [3] (setting [12]) it was 0.601.
In the case of `C[C@@H]1CC[C@@]2(OC1)OC1CC3C4CC=C5CC(O)CCC5(C)C4CCC3(C)C1[C@@H]2C` (stereo partly specified), the Potency result in assay [1] is “inactive”. Besides, the Z-AUC in assay [2] was 0.426 (inactive); in assay [2] (setting [9]), 0.314; in assay [2] (measured here: PEO4 Z-AUC) it was 0.526. For the same compound, the z-score was found to be 0.586 in assay [3] (setting [10]), 0.304 in assay [3] (setting [11]) and 0.634 in assay [3] (setting [12]).
With `CCC(C)CCCCC(=O)N[C@@H](CCN)C(=O)NC(C(=O)N[C@H](CCN)C(=O)N[C@@H]1CCNC(=O)C([C@@H](C)O)NC(=O)[C@@H](CCN)NC(=O)[C@@H](CCN)NC(=O)[C@@H](CC(C)C)NC(=O)[C@H](Cc2ccccc2)NC(=O)[C@H](CCN)NC1=O)[C@@H](C)O` (stereo partly drawn) ({Octanoyl(6-Me)}-[Dab][ξThr(3R)][dDab][dDab][Dab]F[dL][dDab][dDab][ξThr(3R)]; lactam 4-C), in assay [1], the Potency entry is “inactive”. Also, the Z-AUC in assay [2] is 1.19 (inactive); in assay [2] (setting [9]) it was 0.672; in assay [2] (measured here: PEO4 Z-AUC), 0.762. Also, the z-score is 0.782 in assay [3] (setting [10]), 0.881 in assay [3] (setting [11]) and 0.703 in assay [3] (setting [12]).
For `Cn1cc(C[C@@H](N)C(=O)O)c2ccccc21`, the Potency result in assay [1] was “inactive”. Further, the Z-AUC in assay [2] is 0.11 (inactive); in assay [2] (setting [9]) it was 1.01; in assay [2] (measured here: PEO4 Z-AUC) it was 0.769. Further, the z-score was determined as 1.28 in assay [3] (setting [10]), 1.02 in assay [3] (setting [11]) and 1.04 in assay [3] (setting [12]).
On to `CCCCCCCN(CC)CCCC(O)c1ccc(NS(C)(=O)=O)cc1` (stereo unspecified), for which the Potency result in assay [1] was “inactive”. Besides, the Z-AUC in assay [2] is 1.02 (inactive); in assay [2] (setting [9]), 0.764; in assay [2] (measured here: PEO4 Z-AUC), 1.03. In addition, the figures for the z-score in assay [3] (setting [10]), in assay [3] (setting [11]) and in assay [3] (setting [12]) were 0.349, -0.246 and 0.649, respectively.
With `CC(=O)O[C@H]1C[C@@H]2CC[C@H]3[C@H]4C[C@H]([N+]5(C)CCCCC5)[C@@H](OC(C)=O)[C@@]4(C)CC[C@@H]3[C@@]2(C)C[C@H]1N1CCCCC1`, the Potency result in assay [1] is “inactive”. The figures for the z-score in assay [3] (setting [10]), in assay [3] (setting [11]) and in assay [3] (setting [12]) were 0.765, 0.686 and -3.76, respectively.
On to `CC(C)OC(=O)[C@H](C)N[P@](=O)(OC[C@H]1O[C@@H](n2ccc(=O)[nH]c2=O)[C@](C)(F)[C@H]1O)Oc1ccccc1`, for which the Potency entry in assay [1] is “inactive”. Moreover, the figures for the z-score in assay [3] (setting [10]), in assay [3] (setting [11]) and in assay [3] (setting [12]) were 0.488, 1.3 and 0.519, respectively.
For `COc1ccc([C@@H]2CNC(=O)C2)cc1OC1CCCC1`, the Potency result in assay [1], in assay [4], in assay [5], in assay [6], in assay [7] and in assay [8] was “inactive” in each case. Moreover, the Z-AUC was -0.0996 (inactive) in assay [2], -0.168 in assay [2] (setting [9]) and 0.0398 in assay [2] (measured here: PEO4 Z-AUC).
